According to PubChem BioAssay (Tox21):
Results filed as inconclusive are left out. Entries that show only a call come without a potency. Unmarked numbers belong to inactive results. Active and inactive are the calls of the source. Calls follow the shape of the full dose curve.

Experiment: p53 small molecule agonists, cell-based qHTS assay: qHTS cell viability counter screen (AID 1963581); also: nearly all actives have a fitted effect of over 45% in size
Conditions: p53RE-bla HCT-116 viability, ATP luminescence, 16 h; series mostly up to 66 µM; activity change, negative = cytotoxicity: at the top concentration
Procedure, shortened: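 Following 5 h attachment, HCT-116 p53RE-bla cells took up compound for 16 h at 37 C; the reporter was read with B/G FRET substrate (2 h RT), and viability then via CellTiter-Glo ATP luminescence.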

Row | SMILES | activity change, negative = cytotoxicity | Potency
1 | O=c1cc(-c2ccccc2)oc2ccccc12 | 14.8% | –
2 | O=C(O)c1cc2ccccc2cc1O | – | inactive
3 | CS(=O)(=O)c1ccc(Cl)cc1 | – | inactive
4 | S=C(NC1CCCCC1)NC1CCCCC1 | – | inactive
5 | N[C@H](Cc1c[nH]c2ccccc12)C(=O)O | -0.338% [at 30.3 µM] | –
6 | CC[C@H](c1ccc(O)cc1)[C@@H](CC)c1ccc(O)cc1 | 4% [at 30.3 µM] | –
7 | C=CC(C)(O)CCC=C(C)C (stereo not given) | – | inactive
8 | O=[N+]([O-])c1ccc2nc[nH]c2c1 | – | inactive
9 | CCN(CC)c1ccc2c(C)cc(=O)oc2c1 | – | inactive
10 | CC(=O)OCc1ccccc1 | – | inactive
11 | c1ccc2c(c1)-c1cccc3c1c-2cc1ccccc13 | – | inactive
12 | OCC(CO)(CO)CO | – | inactive
13 | CN1Cc2c(N)cccc2C(c2ccccc2)C1 (stereo not given) | – | inactive
14 | CCCc1ccc(O)cc1 | 1.63% | –
15 | Cc1cccnc1 | – | inactive
16 | CCC(C)c1ccccc1O (stereo not given) | 0.0844% | –
17 | CC1=CC[C@@H]2C[C@H]1C2(C)C | -11.2% [at 13.5 µM] | –
18 | OC1CCCC1 | – | inactive

Row | SMILES | activity change, negative = cytotoxicity | Potency
19 | NS(=O)(=O)c1ccc(N2CCCCS2(=O)=O)cc1 | 0.314% [at 30.3 µM] | –
20 | N[C@@H](Cc1c[nH]c2ccccc12)C(=O)O | – | inactive
21 | CCCCCCCO | 1.09% | –
22 | N[C@@H](Cc1c[nH]c2ccc(O)cc12)C(=O)O | – | inactive
23 | CO[C@H]1C=CO[C@@]2(C)Oc3c(C)c(O)c4c(O)c(c(/C=N/N5CCN(C)CC5)c(O)c4c3C2=O)NC(=O)/C(C)=C\C=C[C@H](C)[C@H](O)[C@@H](C)[C@@H](O)[C@@H](C)[C@H](OC(C)=O)[C@@H]1C | – | inactive
24 | CC(COCC(C)OC(=O)c1ccccc1)OC(=O)c1ccccc1 (stereo not given) | – | inactive
25 | O=C(O)/C=C/c1ccccc1 | 1.22% | –
26 | CCCCCOC(C)=O | – | inactive
27 | CC(=O)OC1CC(C)OC(C)O1 (stereo not given) | – | inactive
28 | COc1ccc(COC(C)=O)cc1 | – | inactive
29 | CCCCCCCCCCCCOCCO | – | inactive
30 | NC[C@H](O)c1ccc(O)c(O)c1 | – | inactive
31 | Cc1ccc(C(C)C)cc1O | -15.1% | –
32 | Nc1ccc(S(=O)(=O)Nc2ccc(Cl)nn2)cc1 | -15.8% [at 30.3 µM] | –
33 | CC(C)(C)c1cc(Cc2cc(C(C)(C)C)c(O)c(C(C)(C)C)c2)cc(C(C)(C)C)c1O | – | inactive
34 | CCCCOCCOCCOC(=O)CCCCC(=O)OCCOCCOCCCC | – | inactive
35 | O=C(O)Cc1cccc(-c2cc(CCCCCCc3ccc(O[C@H]4O[C@H](CO)[C@@H](O)[C@H](O)[C@@H]4O)c(-c4cccc(CC(=O)O)c4)c3)ccc2O[C@H]2O[C@H](CO)[C@@H](O)[C@H](O)[C@@H]2O)c1 | -10.7% [at 0.249 µM] | –
